The source made the active and inactive calls. How the source made its calls: active means hit-call score of the fitted dose curve at least 0.9, where 1 is the maximum; inactive means score below 0.9.
Assay: CCTE_Shafer_MEA_acute_cross_correlation_area: CCTE's Neural Acute Assay for Area of Cross Correlation, Shafer Lab (AID 2284024);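 further: curves fitted for loss of cross-correlation area so actives lower synchrony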
Method: CCTE_Shafer_MEA_acute assay is conducted using Axion Biosystems 48 well microelectrode array (MEA) plates and Maestro recording system. Each well of the MEA plate contains a grid of 16 microelectrodes embedded in the culture surface. Electrically active cells, such as neurons, can be cultured over the electrodes, and electrical activity in these cells can be recorded extracellularly. The spontaneous firing of neurons is captured from each electrode on a microsecond timescale providing both temporally and spatially precise data. […] The CCTE_Shafer_MEA_acute assay uses primary cultures of rat cortical neurons. As these cultures mature over time, neural networks develop functional activity and form cohesive networks in which electrical activity can be highly coordinated. Baseline 40-minute recordings are made on days post-plating 13 or 15, followed by a secondary 40-minute recording after chemical exposure.CCTE_Shafer_MEA_acute_cross_correlation_area is a component of the CCTE_Shafer_MEA_acute assay. It measures the area under the well-wide pooled inter-electrode cross-correlation of action potential firing (not normalized to auto-correlations) within a window centered around 0 for the phase lag during a recording in a microelectrode array (MEA) using Axion Biosystems Maestro 768 channel amplifier with the AxIS adaptive spike detector. The recordings before and after chemical treatment are used to calculate a percent change in the cross correlation area in each well.Data from the assay component CCTE_Shafer_MEA_acute_cross_correlation_area was analyzed into 1 assay endpoint. This assay endpoint, CCTE_Shafer_MEA_acute_cross_correlation_area, was analyzed in the negative analysis fitting direction relative to DMSO as the negative control and baseline of activity. Using a type of functional reporter, gain or loss-of-signal activity can be used to understand electrical activity.
Spontaneous activity in the cortical cultures was recorded using an Axion Biosystems Maestro 768 channel amplifier and Axion Integrated Studios (AxIS) v1.8 (or later) software. The amplifier recorded from all channels simultaneously (gain = 1200 x; sampling rate = 12.5 kHz/channel): raw signals were filtered with a Butterworth band-pass filter (300-5000 Hz), which filters out slower local field potentials leaving only fast potentials, i.e., "spikes", arising from extracellular currents associated with action potentials (Pine 2006; Wheeler and Nam 2011). On-line spike detection of filtered signals was conducted with the AxIS adaptive spike detector, using a threshold of 8x the root mean squared (rms) noise on each channel. Any electrodes with rms noise levels greater than 5 uV were grounded (e.g., no data were recorded). Once grounded, an electrode was grounded for the duration of the experiment. All recordings were conducted at 37 C. Wells were deemed usable if on the day of the exposure >/= 10 electrodes were active (defined as >/= 5 spikes/min). On DIV 13 or 15, a minimum of three wells from one cortical culture preparation were treated with each compound (0.03-40 uM). Prior to recording baseline activity, each mwMEA plate was placed in the Maestro at 37 C and allowed to sit for 20 min while firing rates stabilized. Baseline activity (40 min) was recorded before the addition of each compound. An additional 40 min of spontaneous activity was recorded in the presence of each compound. Changes in network parameters relative to baseline were assessed following compound treatment.
For `CN(C)C(=N)N=C(N)N`, the outcome was “inactive”.
With `OC1OC[C@@H](O)[C@H](O)[C@H]1O` (stereo partly specified) the outcome was “inactive”.
With `CC(C)(COC(=O)c1ccccc1)COC(=O)c1ccccc1` the outcome was “inactive”.
For `CC(=O)OCCC(C)CC(C)(C)C` (stereo unspecified), the outcome was “inactive”.
With `Cc1cc(C2(c3cc(C)c(O)cc3C)OS(=O)(=O)c3ccccc32)c(C)cc1O` the outcome was “inactive”.
For `Nc1cc([N+](=O)[O-])ccc1O`, the outcome was “inactive”.
For `NCCNCCN`, the outcome was “inactive”.
For `CCCCCCCCC=O`, the outcome was “inactive”.
For `COc1cc(C=O)ccc1OC(=O)C(C)C`, the outcome was “inactive”.
With `C[C@H]1C[C@@H]2[C@H]([C@@H](O)C[C@@]3(C)[C@H]2CC[C@]3(O)C(=O)CO)[C@@]2(C)C=CC(=O)C=C12` the AC50 was 4.5 nM (active).
For `OC[C@H]1O[C@H](O[C@]2(CCl)O[C@H](CCl)[C@@H](O)[C@@H]2O)[C@H](O)[C@@H](O)[C@H]1Cl`, the outcome was “inactive”.
In the case of `C=C[Si](OCC)(OCC)OCC`, the outcome is reported as “inactive”.
With `CC(=O)[C@H]1CC[C@H]2[C@@H]3CC=C4C[C@@H](O)CC[C@]4(C)[C@H]3CC[C@]12C` the AC50 was 3 nM (active).
In the case of `C=CCOC(=O)CCC1CCCCC1`, the outcome is reported as “inactive”.
With `CCC(=O)OCc1ccccc1` the AC50 was 9.43 nM (active).
In the case of `CC[Si](OC(C)=O)(OC(C)=O)OC(C)=O`, the outcome is reported as “inactive”.

Source: PubChem BioAssay (EPA / NIEHS)
